Laboratory results: PubChem BioAssay (Tox21)
Records with an inconclusive call do not appear. Where a call stands in place of a potency, no number is given. Where a structure was tested more than once in an assay, its records may differ in their call. Calls of active or inactive are those of the source. Unless noted, the call rests on the fitted dose curve; in most records, active means well fitted curve in the direction sought with a large enough effect in the repeat runs; inconclusive means weak or mixed curves; inactive means no such curve, though single readings can be large; an effect the other way counts as inactive or inconclusive.

Assays:
[1] = qHTS assay to identify small molecule agonists of the estrogen receptor alpha (ER-alpha) signaling pathway in the presence of an antagonist - cell viability counter screen (AID 1259386); further: nearly all actives have a fitted effect of over 30% in size; further: potency means the concentration at half of the fitted maximal effect
Method in brief: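 Compounds tested at 15 concentrations for 22 h at 37C alongside 10.0nM (final) ICI-182,780 antagonist, in VM7Luc4E2 cells grown in phenol red-free, charcoal-stripped medium. Viability read by CellTiter-Fluor fluorescence after 1 h reagent incubation.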

[2] = target: Progesterone receptor (Homo sapiens) (UniProt P06401); assay: qHTS assay to identify small molecule agonists of the progesterone receptor (PR) signaling pathway (AID 1346784; calls by dose curve; further: nearly all actives have a fitted effect of over 30% in size; further: potency means the concentration at half of the fitted maximal effect)
Progesterone receptor (Homo sapiens), sequence (P06401 whole entry, looked up): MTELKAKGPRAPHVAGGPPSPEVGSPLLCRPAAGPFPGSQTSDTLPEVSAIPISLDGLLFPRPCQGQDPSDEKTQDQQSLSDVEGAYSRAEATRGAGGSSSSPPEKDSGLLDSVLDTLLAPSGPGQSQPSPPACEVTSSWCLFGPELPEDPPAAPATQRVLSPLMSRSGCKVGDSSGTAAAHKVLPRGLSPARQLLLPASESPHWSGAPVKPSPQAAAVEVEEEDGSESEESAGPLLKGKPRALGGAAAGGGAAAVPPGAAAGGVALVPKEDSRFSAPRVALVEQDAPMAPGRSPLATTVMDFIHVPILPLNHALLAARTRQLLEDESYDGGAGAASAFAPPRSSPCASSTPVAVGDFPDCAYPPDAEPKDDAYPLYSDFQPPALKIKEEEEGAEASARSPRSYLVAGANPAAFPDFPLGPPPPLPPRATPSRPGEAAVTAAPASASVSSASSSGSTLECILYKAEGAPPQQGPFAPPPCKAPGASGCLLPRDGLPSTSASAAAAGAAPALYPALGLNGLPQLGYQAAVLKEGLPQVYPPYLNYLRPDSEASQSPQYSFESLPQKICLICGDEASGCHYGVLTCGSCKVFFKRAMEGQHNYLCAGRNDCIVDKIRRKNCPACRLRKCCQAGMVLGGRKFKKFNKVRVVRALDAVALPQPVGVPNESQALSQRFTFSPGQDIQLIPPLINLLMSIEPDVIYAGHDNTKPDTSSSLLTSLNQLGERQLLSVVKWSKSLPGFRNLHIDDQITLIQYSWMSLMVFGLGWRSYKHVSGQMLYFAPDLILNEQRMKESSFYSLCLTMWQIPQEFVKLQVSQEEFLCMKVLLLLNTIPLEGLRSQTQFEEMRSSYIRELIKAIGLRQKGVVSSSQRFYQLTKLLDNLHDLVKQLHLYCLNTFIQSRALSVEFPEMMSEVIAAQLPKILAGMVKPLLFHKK
Method in brief: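 Cells (PR-UAS-bla HEK 293T, GripTite) were plated in assay medium containing 2% charcoal-stripped FBS and incubated 6 hr. Test compounds in DMSO were added for 16 hr at 37C. FRET substrate was then loaded for 2 hr at room temperature before fluorescence reading.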

[3] = target: Progesterone receptor (Homo sapiens) (UniProt P06401); assay: qHTS assay to identify small molecule antagonists of the progesterone receptor (PR) signaling pathway (AID 1346795; active means well fitted inhibition curve with a large enough effect in the signal ratio in the repeat runs, not every such curve was filed as active; the % refers to the signal ratio; further: potency means the concentration at half of the fitted maximal effect)
Method in brief: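 Antagonist mode: compounds tested against 1 nM (final) promegestone stimulation in HEK293T cells expressing PR-UAS-bla reporter, 16 hr at 37C, 5% CO2; beta-lactamase activity detected via B/G FRET substrate after 2 hr at room temperature.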

[4] = qHTS assay to identify small molecule antagonists of the progesterone receptor (PR) signaling pathway - cell viability counter screen (AID 1346798); further: nearly all actives have a fitted effect of over 50% in size; further: potency means the concentration at half of the fitted maximal effect
Method in brief: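 Counter screen for cytotoxicity: viability of PR-UAS-bla HEK293T cells was measured with CellTiter-Glo luminescence following 16 hr compound exposure in the presence of R5020.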

[5] = qHTS assay to identify small molecule antagonists of the TGF-beta/Smad signaling pathway - cell viability counter screen (AID 1346824); further: nearly all actives have a fitted effect of over 50% in size
Method in brief: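 Cytotoxicity counter-screen run in the same wells as the beta-lactamase Smad reporter read: CellTiter-Glo luminescence after 30 min at room temperature. HEK 293T SBE-bla cells had 5 hr compound exposure at 37 C with TGF-beta1 (0.25 ng/mL stock).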

[6] = qHTS assay to identify small molecule agonists of the TGF-beta/Smad signaling pathway - cell viability counter screen (AID 1346829); further: top concentration of the series differs between compounds; nearly all actives have a fitted effect of over 45% in size
Method in brief: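 Luminescence from CellTiter-Glo, read after a 30 min room-temperature incubation, gives cell viability of SBE-bla HEK 293T cells treated 5 hr with compounds at 37 C.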

[7] = qHTS assay to identify small molecule agonists of the TGF-beta/Smad signaling pathway (AID 1346859; active means well fitted activation curve with a large enough effect in the signal ratio in the repeat runs, not every such curve was filed as active; the % refers to the signal ratio; further: series mostly up to about 77 µM)
Method in brief: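 Reporter line: HEK 293T with stably integrated SBE-controlled beta-lactamase. Compound exposure lasts 5 hr at 37 C and 5% CO2; substrate loading follows for 2 hr at room temperature, with emission read at 460 and 530 nm.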

[8] = target: Thyrotropin-releasing hormone receptor (Homo sapiens) (UniProt P34981); assay: qHTS assay to identify small molecule antagonists of the thyrotropin-releasing hormone receptor (TRHR) signaling pathway (AID 1346877; active means well fitted inhibition curve with a large enough effect in the repeat runs, not every such curve was filed as active; further: series mostly up to about 51 µM)
Thyrotropin-releasing hormone receptor (Homo sapiens), sequence (P34981 whole entry, looked up): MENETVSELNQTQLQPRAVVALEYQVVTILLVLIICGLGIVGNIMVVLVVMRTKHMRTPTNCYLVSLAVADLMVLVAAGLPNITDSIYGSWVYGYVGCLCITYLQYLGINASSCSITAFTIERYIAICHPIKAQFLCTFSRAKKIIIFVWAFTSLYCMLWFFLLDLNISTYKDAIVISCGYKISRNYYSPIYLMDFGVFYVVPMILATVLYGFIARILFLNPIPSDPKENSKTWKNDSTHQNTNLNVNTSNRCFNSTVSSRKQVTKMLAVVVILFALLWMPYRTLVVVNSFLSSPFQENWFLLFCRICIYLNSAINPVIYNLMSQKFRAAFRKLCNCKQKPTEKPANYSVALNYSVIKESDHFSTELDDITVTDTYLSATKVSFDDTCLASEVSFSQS
Method in brief: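 Antagonist mode: after a 5 min room-temperature compound exposure, cells were stimulated with 1 nM (final) TRH. Dye-loaded TRHR-HEK293 cells were used, and calcium-dependent fluorescence was followed for 3 min, with 15-point titrations run in triplicate.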

[9] = qHTS assay to identify small molecule agonists of the progesterone receptor (PR) signaling pathway - cell viability counter screen (AID 1346799; calls by dose curve; further: nearly all actives have a fitted effect of over 45% in size; further: potency means the concentration at half of the fitted maximal effect)
Method in brief: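 Cells (PR-UAS-bla HEK293T) are plated at 3,000/well in 2% charcoal-stripped FBS medium, rested 6 hr, dosed and incubated 16 hr at 37C. CellTiter-Glo is then added and luminescence measured after 30 min at room temperature.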

SMILES | Potency [1] | Potency [2] | Potency [3] | Potency [4] | outcome [5] | Potency [6] | outcome [7] | Potency [8] | Potency [9]
CN(C)CCN(C)C | inactive | 27.2 µM (active) | inactive | inactive | inactive | inactive | inactive | inactive | –
O=[N+]([O-])CCO | inactive | inactive | inactive | inactive | inactive | inactive | inactive | inactive | inactive
Cn1c(N)nc2c3cccnc3ccc21 | 26 µM (active) | inactive | inactive | inactive | inactive | inactive | inactive | inactive | –
O=C(O)C(Cl)Br (stereo not given) | inactive | inactive | inactive | inactive | inactive | – | inactive | inactive | inactive
CCN(CCO)CCO | inactive | inactive | inactive | inactive | inactive | inactive | inactive | inactive | inactive
Cc1ccc(S(=O)(=O)N[C@@H](CCCCN)C(=O)CCl)cc1 | inactive | inactive | inactive | inactive | inactive | inactive | inactive | inactive | –
O=C1CC(=O)NC(=O)N1 | inactive | inactive | inactive | inactive | inactive | inactive | inactive | inactive | inactive
O=c1[nH]c2ccccc2o1 | inactive | inactive | inactive | inactive | inactive | inactive | inactive | inactive | –
CCCCCCC1CCOC1=O (stereo not given) | inactive | inactive | inactive | inactive | inactive | inactive | inactive | inactive | –
Cc1ccc2cc(C)ccc2c1 | inactive | inactive | inactive | inactive | inactive | – | inactive | inactive | inactive
ClC(Cl)(Cl)Cl | inactive | inactive | inactive | inactive | inactive | inactive | inactive | inactive | inactive
O=C(Cl)CCl | inactive | inactive | inactive | inactive | inactive | inactive | inactive | inactive | inactive
OCC(Cl)CCl (stereo not given) | inactive | inactive | – | inactive | inactive | – | inactive | inactive | –
C=C(Cl)CSC(=S)N(CC)CC | inactive | inactive | – | inactive | inactive | inactive | inactive | – | inactive
CC(C)C(C)(N)C#N (stereo not given) | inactive | inactive | – | inactive | inactive | inactive | inactive | inactive | inactive
NCCOS(=O)(=O)O | inactive | inactive | inactive | – | inactive | inactive | inactive | inactive | inactive
CC(C)[C@]12CC(=O)[C@H](C)[C@H]1C2 | inactive | inactive | – | – | inactive | inactive | inactive | – | inactive
CN(C)CCc1c[nH]c2cccc(OP(=O)(O)O)c12 | – | inactive | inactive | inactive | inactive | inactive | inactive | inactive | inactive
C[C@]12C=CC(=O)C=C1CC[C@@H]1[C@@H]2CC[C@@]2(C)[C@H]1CC[C@]2(C)O | inactive | 3.35 µM (active) | – | – | inactive | inactive | inactive | inactive | –
CC(C)(C)c1cc(O)ccc1O | inactive | inactive | inactive | – | inactive | inactive | inactive | inactive | –
Cn1c(CCCC(=O)O)nc2cc(N(CCCl)CCCl)ccc21 | inactive | inactive | – | inactive | inactive | inactive | inactive | inactive | –
ClCCCCCCCl | inactive | inactive | – | – | inactive | – | inactive | inactive | inactive
BrCC1CO1 (stereo not given) | inactive | inactive | – | inactive | inactive | inactive | inactive | inactive | –
O=C(O)C(F)(F)C(F)(F)C(F)(F)C(F)(F)C(F)(F)C(F)(F)F | inactive | – | inactive | 48.6 µM (active) | inactive | inactive | inactive | inactive | 27.3 µM (active)

SMILES | Potency [1] | Potency [2] | Potency [3] | Potency [4] | outcome [5] | Potency [6] | outcome [7] | Potency [8] | Potency [9]
C[C@H](CN1CCOCC1)C(C(=O)N1CCCC1)(c1ccccc1)c1ccccc1 | inactive | inactive | – | inactive | inactive | inactive | inactive | inactive | inactive
COc1cc(CC(C)N)cc(OC)c1OC (stereo not given) | inactive | inactive | inactive | – | inactive | – | inactive | inactive | –
CNC(=O)Oc1cc(C)c(N(C)C)c(C)c1 | inactive | inactive | – | inactive | inactive | inactive | inactive | inactive | inactive
N[C@@H](Cc1ccc(Oc2cc(I)c(O)c(I)c2)c(I)c1)C(=O)O | inactive | inactive | – | inactive | inactive | inactive | inactive | inactive | –
C[C@H]1CCCC(=O)CCC/C=C/c2cc(O)cc(O)c2C(=O)O1 | 46.8 µM (active) and inactive | – | 5.02 µM (active) | – | inactive | inactive | inactive | inactive | –
CCOc1cc(OP(=S)(OC)OC)nc(CC)n1 | inactive | inactive | – | inactive | inactive | inactive | inactive | inactive | –
CCNc1nc(Cl)nc(NC(C)(C)C)n1 | inactive | inactive | – | inactive | inactive | inactive | inactive | inactive | inactive
C=C1C[C@@H]2[C@H](CC[C@]3(C)C(=O)CC[C@@H]23)[C@@]2(C)C=CC(=O)C=C12 | – | inactive | – | inactive | inactive | inactive | – | inactive | –
CCN(CC)C1CCCCC1 | inactive | inactive | inactive | inactive | inactive | – | inactive | inactive | –
C[N+]1(C)CCCCC1 | inactive | – | inactive | inactive | inactive | inactive | inactive | inactive | –
CC(C)(C)NC[C@H](O)c1ccc(O)cc1Cl | inactive | inactive | – | inactive | inactive | inactive | inactive | inactive | inactive
CCCCCCCCSC(=O)Oc1cc(Cl)nnc1-c1ccccc1 | inactive | inactive | – | inactive | inactive | inactive | inactive | inactive | inactive
COc1ccc2c(C(=O)c3ccc(Cl)cc3)c(C)n(CC(=O)O)c2c1 | inactive | inactive | – | inactive | inactive | inactive | inactive | inactive | inactive
O=C(NC(=O)c1c(F)cccc1F)Nc1cc(Cl)c(F)c(Cl)c1F | inactive | inactive | – | inactive | – | inactive | inactive | inactive | inactive
CC[C@@H](CO)NC(=O)[C@@H]1C=C2c3cccc4c3c(cn4C)C[C@H]2N(C)C1 | inactive | inactive | – | inactive | inactive | inactive | inactive | inactive | inactive
CC(C)(C1CCC(O)CC1)C1CCC(O)CC1 (stereo not given) | inactive | inactive | 27.3 µM (active) | – | inactive | inactive | inactive | – | inactive
Oc1ccc2c3c1O[C@H]1[C@@H](O)C=C[C@H]4[C@@H](C2)NCC[C@@]341 | – | inactive | – | inactive | inactive | – | inactive | – | –
Cc1ccc(-c2nc3ccc(C)cn3c2CC(=O)N(C)C)cc1 | – | inactive | inactive | inactive | inactive | inactive | inactive | inactive | –
CC(Cc1ccccc1)NCCn1cnc2c1c(=O)n(C)c(=O)n2C (stereo not given) | – | inactive | inactive | inactive | inactive | inactive | inactive | inactive | inactive
C#CC(C)(C)O | inactive | inactive | – | inactive | inactive | inactive | inactive | – | inactive
CCC(CC)(CNC(=O)CCCO)c1cccc(OC)c1 | inactive | inactive | – | inactive | inactive | inactive | inactive | inactive | –
C=CC1(C)OC(=O)N(c2cc(Cl)cc(Cl)c2)C1=O (stereo not given) | inactive | inactive | – | – | inactive | – | inactive | inactive | 54.2 µM (active) and inactive
O=C(Cl)/C=C/C(=O)Cl | inactive | – | – | inactive | inactive | inactive | inactive | – | –
CCNP(=S)(OC)O/C(C)=C/C(=O)OC(C)C (stereo not given) | inactive | inactive | – | inactive | – | inactive | inactive | inactive | –
